± gives the standard deviation.

The test system of this test is EfPiwi piRISC loaded with piRNA #1 (26 nt). Kind of test: pre-steady-state target cleavage rate (min^-1); auxiliary factor: 500 nM Ephydatia muelleri Gtsf1; guide: piRNA #1 5'p-UGAGGUAGUAGGUUGUAUAGUAUCCA; MIWI and MILI are mouse PIWI proteins and EfPiwi is from a freshwater sponge; tags in brackets are library labels; higher = faster piRNA-guided slicing of the target. The procedure:
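Cleave-'n-Seq: a library of target RNAs (target site in constant flanks) at […] was incubated with 1 nM active freshwater sponge Ephydatia fluviatilis Piwi piRISC (synthetic 5'-monophosphorylated piRNA guide) with or without 500 nM EmGtsf1 at 33 °C for 1 min to 16 h. Uncleaved targets were sequenced and the pooled three trials fitted to a burst-and-steady-state model to give the pre-steady-state cleavage rate (min^-1). Sequence is the target site only. Fits with R² ≤ 0 are excluded.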
Turning to GGAGAGGUUACUAUACUACCUACUACCUCA, the “pre-steady-state target cleavage rate” value amounted to 0.00488 ± 0.0024.
As to GGAGACGAUACUAUACAACCAUCUACCUCA, the “pre-steady-state target cleavage rate” value was 0.00359 ± 0.001.
To GGAGACCUAUCUAUACACCCUACUACCUCA belongs 0.00728 ± 0.0037; to GGAGUGGAUACUAUACUUCCUACUACCUCA, 0.0195 ± 0.01; to GGAGACGAUACUAUACAACCUAGUACGUCA, 0.00328 ± 0.0016.
To GGAGACGAUACUAUACAACCUACUACCCUCA belongs 0.00506 ± 0.0015; to GGAGACGAUACUAUACAACCAACAACCUCA, 0.00278 ± 0.0019; to GGAGACCUAACUAUACAACCUAGUACCUCA, 0.00385 ± 0.0021.
Under GGAGACCAUACUAUACAACCUACUACCCUCA stands 0.00445 ± 0.0021.
As for GGAGACCUUACUAUACAACCUAUUACCUCA, the “pre-steady-state target cleavage rate” value amounted to 0.0052 ± 0.0025.
Under GGAGACGGUACUAUACAACCUACUACCUCA stands 0.0154 ± 0.0059; under GGAGAGGAUACCUAUACAACCUACUACCUCA, 0.0826 ± 0.033.
In the case of GGAGUGGAUACUAAUACAACCUACUACCUCA, the “pre-steady-state target cleavage rate” value stood at 0.08 ± 0.032.
Turning to GGAGACCAUACUGAUACAACCUACUACCUCA, the “pre-steady-state target cleavage rate” value is 0.0368 ± 0.013.
Under GGAGACCAUACUAUACCACCUACUACCUCA stands 0.00807 ± 0.004.
To GGAGACGAUACUAUACAACCUUCUACCACA belongs 0.00454 ± 0.0022; to GGAGACCAUUCUAUACUACCUACUACCUCA, 0.00741 ± 0.0044; to GGAGACGAUACUAUUCAUCCUACUACCUCA, 0.00763 ± 0.0036.
To GGAGACCAUCACUAUACAACCUACUACCUCA belongs 0.0254 ± 0.012; to GGAGACCUAACUAUACAACCUACUACGUGA, 0.0069 ± 0.0046; to GGAGACCAUACUUAACAACCUACUACCUCA, 0.00395 ± 0.0032.
Regarding GGAGACGAUACUAUACAUCCUACUACCACA, the “pre-steady-state target cleavage rate” value came to 0.0049 ± 0.0017.
To GGAGACCAUACUAUACAACCCACUACCUCA belongs 0.0058 ± 0.0024; to GGAGACCAAACUAUACAACCUACAACCUCA, 0.008 ± 0.0041; to GGAGAGGACACUAUACAACCUACUACCUCA, 0.0224 ± 0.0085.
Take GGAGAGGAUACUAUACAACCAACUACCUCA: the “pre-steady-state target cleavage rate” value turned out to be 0.00561 ± 0.002.
Under GGAGACGAUACGUAUACAACCUACUACCUCA stands 0.00952 ± 0.0048.
To GGAGACCAAACUAUACAAGCUACUACCUCA belongs 0.00675 ± 0.0052.
To GGAGACGAUUCUAAACAACCUACUACCUCA belongs 0.00926 ± 0.0045.
On to GGAGAGGAUACUAUAAAACCUACUACCUCA, for which the “pre-steady-state target cleavage rate” value worked out at 0.00425 ± 0.0029.
To GGAGACCUAACUAUACAACCUACAACCUGA belongs 0.00402 ± 0.0029.
To GGAGAGGUUACUAUACAUCCUACUACCUCA belongs 0.00567 ± 0.0029; to GGAGACCUAUCUAUACAACCUCCUACCUCA, 0.00509 ± 0.0028.
As to GGAGAGCAUACUAUACAACCUACUACCACA, the “pre-steady-state target cleavage rate” value stood at 0.00318 ± 0.0021.
To GGAGAGGAUACUUUACAACCUACUACCACA belongs 0.0019 ± 0.0011.
Under GGAGUGGAUACUAUUCAACCUACUACCACA stands 0.00327 ± 0.0022; under GGAGUAGGAUACUAUACAACCUACUACCUCA, 0.0546 ± 0.019; under GGAGAGGAUACUAUACAACCAACUACGUCA, 0.00338 ± 0.0016.
In the case of GGAGUGGAUACUAUACAACCUACUAGCACA, the “pre-steady-state target cleavage rate” value stood at 0.00246 ± 0.0018.
For GGAGACCAUACAUUACAACCUACUACCUCA, the “pre-steady-state target cleavage rate” value was 0.0108 ± 0.0045.

The values are drawn from the supplement of paper PMC10338343.
